PKM2 act – PKM2 (human) enzyme activation | purified PKM2, Kinase-Glo ATP luminescence, activation; response scale: 0% is enzyme alone, no compound | Potency, µM (highest dose often 57.5 µM), inactives show at the highest dose activation, usual class: activators | AID 1631 | P14618 | 260,000 compounds, 0.34% hits; further: nearly all actives have a fitted effect of over 55% in size
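Purified hPK-M2 (>95%) run at intermediate activity with 0.1 mM ADP and 0.5 mM PEP in 50 mM imidazole pH 7.2, KCl, MgCl2; 1 h room temperature. ATP formed read by Kinase-Glo luminescence; normalized to uninhibited and no-enzyme controls.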
aGlu spleen mod – inhibitors or activators of human alpha-glucosidase in spleen homogenate; Potency, µM (titrated, usually from 79.9 µM), for the others: top-dose activity change, negative = inhibition, hits mostly inhibitors; 240,000 compounds, 0.006% hits; P10253; human spleen homogenate, 4-MU-alpha-glucoside fluorescence;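 further: 0% = enzyme with vehicle and -100% = no enzyme basal signal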
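Human spleen homogenate (1 ug) with 4-methylumbelliferyl-alpha-D-glucopyranoside (1 mM final) in 50 mM citrate/phosphate pH 5.0, 0.01% Tween-20; 40 min at 37 C. Stopped at pH 10; 4-MU fluorescence Ex 365/Em 440 nm; AC50 by Hill fit.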
GAA inhib – alpha-glucosidase (human) inhibition | P10253 | purified human GAA, 4-MU-alpha-glucoside fluorescence | Potency, µM (titrated, usually from 76.9 µM), inactives show top-dose activity change, negative = inhibition, usual class: inhibitors | 200,000 compounds, 0.005% hits | AID 1466;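 further: plate controls were uninhibited enzyme wells for no effect and no-enzyme background for full effect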
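Activity normalized between no-enzyme (basal) and enzyme-only wells. Conditions: 4 nM human enzyme, 400 uM fluorogenic substrate, citrate/phosphate pH 5.0 with Tween-20, 20 min room temperature, compounds up to 77 uM.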
GALK inh – inhibitors of human galactokinase. P51570. Purified GALK, Kinase-Glo residual ATP luminescence. Potency, µM (doses to about 57.5 µM), for the others: at the top dose activity change, negative = inhibition, actives largely listed as inhibitors. 270,000 compounds, 0.007% hits
Target sequence (P51570 whole entry, looked up): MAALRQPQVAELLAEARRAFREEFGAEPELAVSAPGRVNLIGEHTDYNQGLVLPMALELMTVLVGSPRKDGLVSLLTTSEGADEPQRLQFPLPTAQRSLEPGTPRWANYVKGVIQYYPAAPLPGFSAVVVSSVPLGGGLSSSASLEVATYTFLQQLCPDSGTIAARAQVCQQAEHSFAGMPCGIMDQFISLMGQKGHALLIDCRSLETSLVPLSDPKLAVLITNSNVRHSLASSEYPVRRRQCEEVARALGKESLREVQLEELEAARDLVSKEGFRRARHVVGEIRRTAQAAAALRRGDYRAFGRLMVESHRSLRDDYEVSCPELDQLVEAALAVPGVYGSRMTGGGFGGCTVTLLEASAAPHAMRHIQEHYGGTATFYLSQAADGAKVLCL
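Kinase-Glo Plus luminescence measured ATP left after a 1 h room-temperature reaction. The reaction used 5 nM GALK, 100 uM galactose and 35 uM ATP at pH 8.0 (20 mM HEPES, 5 mM MgCl2, 60 mM NaCl, 1 mM DTT, 0.01% BSA).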
GAA glycogen – GAA glycogen-cleavage inhibition or activation; AID 2100; P10253; recombinant GAA, glycogen substrate, Amplex Red glucose oxidase fluorescence; Potency, µM (titrated, usually from 76.4 µM), for inactives: at the top dose activity change, negative = inhibition, most hits filed as inhibitors; 300,000 compounds, 0.38% hits;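 further: 0% = full enzyme reaction and -100% = no-enzyme basal signal; the screen sought inhibitors and activators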
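Recombinant enzyme (4 nM final) with compounds titrated up to 77 uM and bovine liver glycogen (30 ug) in citrate pH 5.0, 0.01% Tween-20, 37 C 40 min. Released glucose detected by Amplex Red/glucose oxidase (Ex 573/Em 610); AC50 from Hill fits.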
Active calls of the source: *; [ ] = dose if it differs, or a comment. A selection: hits, their analogues and other compounds. The true share with any hit is near 0.63%. The call rests on the fitted dose curve; in most records, active means well fitted curve in the direction sought with a large enough effect; inconclusive means small, poorly fitted or top-dose-only effect, or another doubt; inactive means no such curve, though single readings can be large; an effect the other way counts as inactive or inconclusive. Unless noted, on the % scale 0 is the no-effect control and ±100 the full control effect; potency means the concentration at half of the fitted maximal effect.

Results for C(=Nc1ccc(Nc2ccccc2)cc1)c1ccc2ccccc2c1 ?
PKM2 act: 13.7%; aGlu spleen mod: -3.1%; GAA inhib: -4.6%; GALK inh: 0.3%; GAA glycogen: 17.8µM*

What do the screens show for `CN(C)S(=O)(=O)c1cc(NC(=O)CN2CCN(c3ccc(O)cc3)CC2)ccc1Cl`?
PKM2 act: 19.8%; GAA inhib: -17.9%; GALK inh: -0.2%; GAA glycogen: 7.08µM*

What do the screens show for `CC1(C)CC(=O)C2=C(C1)c1c(ccc3ncccc13)NC2c1cccs1` (centres undefined)?
PKM2 act: -6.3%; aGlu spleen mod: -0.4%; GAA inhib: 1.0%; GALK inh: -1.1%; GAA glycogen: 7.4%

How did Cc1ccc(S(=O)(=O)c2nnn3c2nc(N2CCC(C)CC2)c2cc(Cl)ccc23)cc1C do in these assays?
GAA glycogen: 6.0%[76.3 µM]

What do the screens show for `COc1cc(C2Nc3ccc4ncccc4c3C3=C2C(=O)CCC3)cc(OC)c1O` (centres undefined)?
PKM2 act: 17.6%; aGlu spleen mod: -4.6%; GAA inhib: -3.0%; GALK inh: -0.1%; GAA glycogen: 44.7µM*

What do the screens show for `CCOC(=O)CN1C(=O)S/C(=C/c2ccc(N3CCCCC3)o2)C1=O`?
PKM2 act: -1.9%; aGlu spleen mod: -6.1%; GAA inhib: -1.2%; GALK inh: -0.2%; GAA glycogen: -10.2%

How did COCCCNC(=S)NNC(=S)Nc1ccc(OC)cc1 do in these assays?
PKM2 act: -11.9%; aGlu spleen mod: 0.9%; GALK inh: -1.7%; GAA glycogen: 4.47µM*

What do the screens show for `Cc1cc(C)c(S(=O)(=O)Nc2ccc(O)cc2)cc1C`?
PKM2 act: 14.6%; aGlu spleen mod: -0.2%; GAA inhib: -1.1%; GALK inh: -0.6%; GAA glycogen: 14.1µM*

How did Cc1cccc2c1-c1sc(C(=O)N3CCN(c4ccccc4)CC3)cc1CO2 do in these assays?
GAA glycogen: 4.4%[76.3 µM]

Results for O=c1oc2ccc(Cl)cc2nc1/C=C(\O)c1cccs1 ?
PKM2 act: 5.2%; aGlu spleen mod: -3.8%; GAA glycogen: 6.31µM*

What do the screens show for `COc1ccc2nc(SCC(=O)Nc3cc(C)on3)c(C#N)cc2c1`?
GALK inh: 0.5%; GAA glycogen: -1.4%

What do the screens show for `COCCOC(=O)c1[nH]c2c(c1C)C(=O)CC(c1ccco1)C2` (centres undefined)?
PKM2 act: inconclusive; aGlu spleen mod: -5.2%; GAA inhib: -3.0%; GALK inh: 2.7%; GAA glycogen: 1.2%

Results for CN1CCc2nc(SCC(=O)Nc3cccc(F)c3)c(C#N)c(-c3cccs3)c2C1 ?
PKM2 act: 17.8µM*; aGlu spleen mod: -6.8%; GAA inhib: -1.3%; GALK inh: -0.3%; GAA glycogen: 17.6%

What do the screens show for `COc1ccc(F)cc1C(=O)C1CCCN(Cc2cccn2-c2cccnc2)C1` (centres undefined)?
PKM2 act: 35.5µM*; aGlu spleen mod: -1.9%; GAA inhib: -10.1%; GALK inh: 3.4%; GAA glycogen: 19.4%

Results for CC(=O)/C(=N/Nc1cccc(Cl)c1)N1CCOCC1 ?
PKM2 act: 1.9%; aGlu spleen mod: 2.0%; GAA inhib: -2.4%; GALK inh: -0.4%; GAA glycogen: 14µM*

What do the screens show for `C(=N\Nc1nc2ccccc2[nH]1)/c1ccc2c(c1)OCCO2`?
PKM2 act: 2.0%; aGlu spleen mod: 0.6%; GAA inhib: -8.9%; GALK inh: 5.4%; GAA glycogen: 12.6µM*

What do the screens show for `CCCOc1ccc(Oc2nc(NCC(C)C)nc(N(C)C)n2)nn1`?
GAA glycogen: -3.8%[76.3 µM]

Results for COc1cc(C=C(c2nc3ccccc3s2)c2nc3ccccc3s2)ccc1O ?
PKM2 act: -1.4%; aGlu spleen mod: -6.5%; GAA inhib: -9.7%; GALK inh: -0.5%; GAA glycogen: -17.9%

Results for O=C(CCC(=O)N/N=C/c1ccc(Br)s1)NCc1ccccc1 ?
PKM2 act: 3.4%; aGlu spleen mod: -1.7%; GAA inhib: inconclusive; GALK inh: 1.3%; GAA glycogen: -3.5%

Results for Cc1cc(=O)oc2cc(NS(=O)(=O)c3ccccc3)ccc12 ?
PKM2 act: 15.8µM*; aGlu spleen mod: inconclusive; GAA inhib: inconclusive; GALK inh: 9.6%; GAA glycogen: 6.7%

How did CCOC(=O)c1ccc(NC(=O)CSc2cc(-c3ccccc3)nc(C)n2)cc1 do in these assays?
GAA glycogen: 11.9%[76.3 µM]

Results for COc1ccccc1NS(=O)(=O)c1cccc(NC(=O)c2[nH]c(C)c(C(C)=O)c2C)c1 ?
PKM2 act: 12.6µM*; aGlu spleen mod: -10.1%; GALK inh: -3.0%; GAA glycogen: -2.8%

What do the screens show for `CN1C(=O)c2cccc3c(S(=O)(=O)Nc4ccccc4F)ccc1c23`?
PKM2 act: 11.2µM*; GALK inh: -3.0%; GAA glycogen: 10.4%

Results for Oc1ccc(NC(=S)Nc2ccc(F)cc2)cc1 ?
PKM2 act: -3.1%; GALK inh: 0.0%; GAA glycogen: 11.2µM*

What do the screens show for `COc1cc(-c2cn[nH]c2N)cc(OC)c1OC`?
PKM2 act: 4.3%; aGlu spleen mod: inconclusive; GAA inhib: inconclusive; GALK inh: 1.3%; GAA glycogen: 11.1µM*

How did O=C(NNc1nc2c(F)cccc2s1)C1COc2ccccc2O1 (centres undefined) do in these assays?
PKM2 act: 7.5%; aGlu spleen mod: -2.3%; GAA inhib: -16.7%; GALK inh: 3.4%; GAA glycogen: 4.43µM*

What do the screens show for `NNc1nc(-c2ccccc2)cc(-c2ccccc2)n1`?
PKM2 act: -5.5%; aGlu spleen mod: -2.8%; GAA inhib: 4.3%; GALK inh: 10.4%; GAA glycogen: -16.5%

Results for CC1(C)Cc2c(sc3ncn4c(=S)[nH]nc4c23)CO1 ?
PKM2 act: -26.2%; aGlu spleen mod: 5.6%; GAA inhib: -9.1%; GALK inh: 2.3%; GAA glycogen: 28.2µM*

How did CC1(C)Cc2c(sc3ncn(N)c(=N)c23)CO1 do in these assays?
PKM2 act: 19.4%; aGlu spleen mod: -3.4%; GAA inhib: 0.9%; GALK inh: 1.3%; GAA glycogen: 9.8%

Results for Cc1c(C(=O)O)c2cc(O)ccc2n1-c1ccccc1 ?
PKM2 act: 5.0%; aGlu spleen mod: -6.1%; GAA inhib: -3.2%; GALK inh: -2.3%; GAA glycogen: 25.1µM*

What do the screens show for `COc1cccc(C(=O)/C=C/Nc2cc(C)ccc2O)c1`?
PKM2 act: -1.1%; aGlu spleen mod: -17.1%; GAA inhib: -4.8%; GALK inh: -3.4%; GAA glycogen: 28.2µM*

Assay outcomes: PubChem BioAssay, National Center for Advancing Translational Sciences (NCATS)
